Experimental data: ChEMBL document CHEMBL3988442, “University of Dundee, Small-Polar-MMV Screening Library” (2021)
For part of these data: Entries with a potency or affinity are not part of this list.

How the values were obtained:
Set-up in all cases: scale not given: direction of the effect not stated beside the values
[1] = target: Protein translocase subunit SecA (Escherichia coli (strain K12)) (UniProt P10408); assay: Assay to Identify E. coli SecA ATPase Inhibitors; format: functional; conditions: 30 µM
Sequence of Protein translocase subunit SecA (Escherichia coli (strain K12)) (P10408 whole entry): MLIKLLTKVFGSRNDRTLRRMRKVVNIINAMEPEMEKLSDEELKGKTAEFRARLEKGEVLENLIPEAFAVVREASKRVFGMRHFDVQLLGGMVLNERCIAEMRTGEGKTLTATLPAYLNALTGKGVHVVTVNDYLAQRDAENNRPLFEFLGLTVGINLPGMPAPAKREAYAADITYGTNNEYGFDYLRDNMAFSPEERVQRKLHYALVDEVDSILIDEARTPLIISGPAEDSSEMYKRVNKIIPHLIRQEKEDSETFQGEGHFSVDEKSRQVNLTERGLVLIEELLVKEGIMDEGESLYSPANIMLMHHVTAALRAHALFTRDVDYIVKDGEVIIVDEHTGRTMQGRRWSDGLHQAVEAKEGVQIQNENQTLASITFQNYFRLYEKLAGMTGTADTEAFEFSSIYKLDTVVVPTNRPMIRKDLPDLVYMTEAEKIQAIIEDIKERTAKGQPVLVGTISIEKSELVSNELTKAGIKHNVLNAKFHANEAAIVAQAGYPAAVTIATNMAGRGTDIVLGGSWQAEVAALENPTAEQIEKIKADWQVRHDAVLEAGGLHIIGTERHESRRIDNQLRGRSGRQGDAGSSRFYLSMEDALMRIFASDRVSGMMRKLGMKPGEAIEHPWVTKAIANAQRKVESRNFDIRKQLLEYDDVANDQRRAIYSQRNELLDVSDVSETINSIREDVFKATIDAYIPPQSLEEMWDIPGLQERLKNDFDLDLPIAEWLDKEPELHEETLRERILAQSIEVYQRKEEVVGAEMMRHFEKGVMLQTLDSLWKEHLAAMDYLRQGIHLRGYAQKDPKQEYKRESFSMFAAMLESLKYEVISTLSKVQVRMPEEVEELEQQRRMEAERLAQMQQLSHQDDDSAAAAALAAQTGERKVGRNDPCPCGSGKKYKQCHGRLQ

[2] = target: T1, Ubiquitin-activating enzyme e1, putative (Leishmania donovani (strain BPK282A1)) (UniProt E9BSI1); assay: Leishmania donovani Ubiquitin Activating Enzyme (LdE1); format: functional; conditions: 30 µM
T1 sequence (whole entry): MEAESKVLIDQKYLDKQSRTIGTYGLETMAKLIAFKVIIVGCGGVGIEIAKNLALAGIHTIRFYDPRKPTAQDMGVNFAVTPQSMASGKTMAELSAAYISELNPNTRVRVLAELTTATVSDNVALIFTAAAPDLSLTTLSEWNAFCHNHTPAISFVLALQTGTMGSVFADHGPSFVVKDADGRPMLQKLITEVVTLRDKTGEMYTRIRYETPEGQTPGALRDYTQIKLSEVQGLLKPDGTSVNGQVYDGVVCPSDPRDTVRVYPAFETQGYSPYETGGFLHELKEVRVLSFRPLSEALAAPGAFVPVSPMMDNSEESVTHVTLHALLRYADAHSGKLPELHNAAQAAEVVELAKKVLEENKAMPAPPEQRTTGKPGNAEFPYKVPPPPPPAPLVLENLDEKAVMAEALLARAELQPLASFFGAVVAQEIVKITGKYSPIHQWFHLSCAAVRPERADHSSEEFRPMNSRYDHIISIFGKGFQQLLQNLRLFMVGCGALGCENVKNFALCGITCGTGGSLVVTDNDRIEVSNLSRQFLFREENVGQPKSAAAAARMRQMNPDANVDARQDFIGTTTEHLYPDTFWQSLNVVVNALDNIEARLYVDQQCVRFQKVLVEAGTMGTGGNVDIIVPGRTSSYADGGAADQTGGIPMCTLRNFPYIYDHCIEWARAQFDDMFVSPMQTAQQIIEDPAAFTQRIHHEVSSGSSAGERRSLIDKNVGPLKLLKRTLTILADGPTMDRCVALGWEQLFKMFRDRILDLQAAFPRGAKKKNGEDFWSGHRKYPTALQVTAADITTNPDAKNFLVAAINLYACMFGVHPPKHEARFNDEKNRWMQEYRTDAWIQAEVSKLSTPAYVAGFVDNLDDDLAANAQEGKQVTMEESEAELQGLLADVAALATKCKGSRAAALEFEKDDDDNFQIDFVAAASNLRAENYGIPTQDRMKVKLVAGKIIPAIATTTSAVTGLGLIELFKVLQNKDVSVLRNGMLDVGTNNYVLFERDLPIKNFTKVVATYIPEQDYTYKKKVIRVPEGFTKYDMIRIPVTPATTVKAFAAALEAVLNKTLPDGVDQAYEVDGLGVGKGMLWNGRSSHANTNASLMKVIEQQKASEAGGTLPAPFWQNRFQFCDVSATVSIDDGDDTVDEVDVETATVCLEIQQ

[3] = target: AMP-activated protein kinase, AMPK (Homo sapiens) (UniProt P54646+O43741+P54619+Q9UGJ0+Q9Y478+Q13131+Q9UGI9); assay: AMP-dependent Kinase enzyme assay. An in vitro enzyme assay that detects ADP turnover that is directly proportional to AMPK activity. This uses naive AMPK that is activated during the assay with MK-8722; format: functional; conditions: 30 µM
[4] = target: Sialic acid-binding Ig-like lectin 9 (Homo sapiens) (UniProt Q9Y336); assay: Hs-Siglec9 ALPHAscreen SOP 20170721; conditions: 10 µM
Sequence of Sialic acid-binding Ig-like lectin 9 (Homo sapiens) (Q9Y336 whole entry): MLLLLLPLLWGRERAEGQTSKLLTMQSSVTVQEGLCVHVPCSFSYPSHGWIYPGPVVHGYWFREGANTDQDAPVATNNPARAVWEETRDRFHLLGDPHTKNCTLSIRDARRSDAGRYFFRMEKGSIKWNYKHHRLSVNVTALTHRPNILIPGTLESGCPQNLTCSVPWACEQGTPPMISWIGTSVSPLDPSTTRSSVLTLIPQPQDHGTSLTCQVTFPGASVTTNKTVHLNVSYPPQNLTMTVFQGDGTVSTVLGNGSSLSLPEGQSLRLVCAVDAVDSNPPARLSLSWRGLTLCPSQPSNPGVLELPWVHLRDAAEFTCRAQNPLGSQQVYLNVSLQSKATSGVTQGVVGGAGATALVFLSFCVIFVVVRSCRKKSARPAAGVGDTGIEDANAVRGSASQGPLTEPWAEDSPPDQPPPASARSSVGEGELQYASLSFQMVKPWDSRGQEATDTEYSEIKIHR

Trypanosoma cruzi = assay: Trypanosoma cruzi phosphomannomutase and mannose-1-phosphate guanylyltransferase assay; format: functional; conditions: 10 µM
[5] = target: T2, Arginase-2, mitochondrial (Homo sapiens) (UniProt P78540); assay: in vitro enzyme assay to detect the production of urea directly proportional to the activity of Arginase II; format: functional; conditions: 33.3 µM; also: in the data most compounds retested in dose-response had high values
T2 sequence (whole entry): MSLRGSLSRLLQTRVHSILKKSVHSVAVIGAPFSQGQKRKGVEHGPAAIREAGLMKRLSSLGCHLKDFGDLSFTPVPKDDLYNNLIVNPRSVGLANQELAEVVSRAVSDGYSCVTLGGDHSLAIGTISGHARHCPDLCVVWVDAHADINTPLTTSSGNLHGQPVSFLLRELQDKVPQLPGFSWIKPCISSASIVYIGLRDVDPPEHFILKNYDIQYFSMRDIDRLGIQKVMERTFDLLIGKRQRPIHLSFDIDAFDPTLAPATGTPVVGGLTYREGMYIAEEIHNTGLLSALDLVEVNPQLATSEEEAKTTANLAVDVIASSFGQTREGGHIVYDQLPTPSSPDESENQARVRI

[6] = target: T3, Proteasome subunit beta (Trypanosoma cruzi) (UniProt O96673); assay: Trypanosoma cruzi proteasome chymotrypsin-like activity (TcProtChymo) assay.; also: in the data most compounds retested in dose-response had high values; format: functional; conditions: 9.37 µM
T3 sequence (whole entry): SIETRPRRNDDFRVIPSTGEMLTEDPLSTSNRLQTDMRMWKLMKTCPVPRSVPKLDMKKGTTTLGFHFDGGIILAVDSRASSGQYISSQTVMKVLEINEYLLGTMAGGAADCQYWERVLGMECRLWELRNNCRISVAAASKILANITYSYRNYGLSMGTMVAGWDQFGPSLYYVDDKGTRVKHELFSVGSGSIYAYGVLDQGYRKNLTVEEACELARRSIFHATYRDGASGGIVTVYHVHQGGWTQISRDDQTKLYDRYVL

Homo sapiens = organism: Homo sapiens; assay: To identify inhibition of the IFN signalling (Jak-Stat) pathway via expression of an eGFP reporter gene under the control of an IFN-stimulated response element (ISRE) containing MxA promoter.; format: functional; conditions: 30 µM
[7] = target: T4, Tyrosyl-tRNA synthetase, putative (Trypanosoma cruzi (strain CL Brener)) (UniProt Q4DSP6); assay: Trypanosoma cruzi tyrosyl tRNA synthetase (TcYRS) _High Tyrosine SOP; format: functional; conditions: 30 µM; also: in the data most compounds retested in dose-response had high values
T4 sequence (whole entry): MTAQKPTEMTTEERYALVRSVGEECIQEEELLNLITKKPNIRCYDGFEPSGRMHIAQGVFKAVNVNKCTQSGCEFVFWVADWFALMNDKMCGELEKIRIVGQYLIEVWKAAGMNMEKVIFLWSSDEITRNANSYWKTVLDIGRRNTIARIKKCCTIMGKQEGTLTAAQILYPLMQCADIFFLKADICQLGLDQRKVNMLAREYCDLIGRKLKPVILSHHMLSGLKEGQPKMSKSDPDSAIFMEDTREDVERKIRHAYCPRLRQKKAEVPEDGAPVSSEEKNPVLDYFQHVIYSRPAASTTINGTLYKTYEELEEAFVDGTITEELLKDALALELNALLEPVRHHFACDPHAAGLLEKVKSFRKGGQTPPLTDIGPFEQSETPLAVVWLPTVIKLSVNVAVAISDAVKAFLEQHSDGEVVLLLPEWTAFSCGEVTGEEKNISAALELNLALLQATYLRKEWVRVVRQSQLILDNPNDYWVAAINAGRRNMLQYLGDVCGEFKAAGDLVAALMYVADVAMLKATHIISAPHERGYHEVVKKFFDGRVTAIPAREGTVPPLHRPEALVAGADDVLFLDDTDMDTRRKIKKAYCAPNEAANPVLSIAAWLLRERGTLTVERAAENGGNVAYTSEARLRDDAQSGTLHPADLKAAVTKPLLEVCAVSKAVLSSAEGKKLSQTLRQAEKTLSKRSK

[8] = target: T4, Tyrosyl-tRNA synthetase, putative (Trypanosoma cruzi (strain CL Brener)); assay: Trypanosoma cruzi tyrosyl tRNA synthetase (TcYRS) SOP; format: functional; conditions: 30 µM
[9] = target: Chromo domain-containing protein 1 (Saccharomyces cerevisiae (strain ATCC 204508 / S288c) (Baker's yeast)) (UniProt P32657); assay: ScCHD-1 Enzyme Inhibition Assay; format: functional; conditions: 30 µM; also: in the data most compounds retested in dose-response had high values
Sequence of Chromo domain-containing protein 1 (Saccharomyces cerevisiae (strain ATCC 204508 / S288c) (Baker's yeast)) (P32657 whole entry, the tested form may be a part): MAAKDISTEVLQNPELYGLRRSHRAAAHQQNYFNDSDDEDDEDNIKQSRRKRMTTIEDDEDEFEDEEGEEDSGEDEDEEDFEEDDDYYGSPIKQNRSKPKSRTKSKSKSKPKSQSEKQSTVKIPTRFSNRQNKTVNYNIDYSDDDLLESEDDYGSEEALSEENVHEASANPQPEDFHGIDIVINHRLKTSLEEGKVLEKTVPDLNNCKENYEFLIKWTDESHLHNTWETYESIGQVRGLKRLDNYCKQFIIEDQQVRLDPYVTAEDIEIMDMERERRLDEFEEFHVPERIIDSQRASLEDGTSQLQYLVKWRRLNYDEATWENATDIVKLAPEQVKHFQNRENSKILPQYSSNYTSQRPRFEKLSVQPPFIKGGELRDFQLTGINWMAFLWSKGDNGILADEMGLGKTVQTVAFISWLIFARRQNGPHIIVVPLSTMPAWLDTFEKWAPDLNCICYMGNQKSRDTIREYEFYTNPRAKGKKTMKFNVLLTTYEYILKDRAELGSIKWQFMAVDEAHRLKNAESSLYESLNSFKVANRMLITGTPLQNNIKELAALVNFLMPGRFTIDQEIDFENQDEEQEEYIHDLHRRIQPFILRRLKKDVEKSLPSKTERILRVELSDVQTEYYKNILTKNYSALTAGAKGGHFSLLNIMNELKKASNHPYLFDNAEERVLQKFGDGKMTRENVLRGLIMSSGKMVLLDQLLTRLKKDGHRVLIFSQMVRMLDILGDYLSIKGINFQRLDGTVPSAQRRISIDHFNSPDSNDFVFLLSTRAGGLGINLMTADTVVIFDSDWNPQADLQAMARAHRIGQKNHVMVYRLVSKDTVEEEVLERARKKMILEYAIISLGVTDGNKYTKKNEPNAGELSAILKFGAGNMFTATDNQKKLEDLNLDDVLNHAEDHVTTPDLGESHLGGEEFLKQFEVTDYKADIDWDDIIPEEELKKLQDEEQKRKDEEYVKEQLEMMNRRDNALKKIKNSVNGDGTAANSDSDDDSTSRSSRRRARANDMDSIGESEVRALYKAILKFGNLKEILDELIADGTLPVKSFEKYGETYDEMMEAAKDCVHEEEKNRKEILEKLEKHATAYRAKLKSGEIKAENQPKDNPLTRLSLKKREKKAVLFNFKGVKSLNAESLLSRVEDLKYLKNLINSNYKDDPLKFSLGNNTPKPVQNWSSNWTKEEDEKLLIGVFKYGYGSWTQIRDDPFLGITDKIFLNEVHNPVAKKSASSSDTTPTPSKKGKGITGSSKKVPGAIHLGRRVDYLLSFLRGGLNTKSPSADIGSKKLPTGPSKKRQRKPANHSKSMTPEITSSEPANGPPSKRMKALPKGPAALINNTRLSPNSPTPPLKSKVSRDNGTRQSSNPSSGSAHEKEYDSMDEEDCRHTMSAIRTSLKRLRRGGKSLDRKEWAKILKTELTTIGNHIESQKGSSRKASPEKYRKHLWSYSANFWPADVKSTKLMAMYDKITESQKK

| Compound | Percent Effect [1] [%] | Percent Effect [2] [%] | Percent Effect [3] [%] | Percent Effect [4] [%] | Percent Effect (Trypanosoma cruzi) [%] | Percent Effect [5] [%] | Percent Effect [6] [%] | Percent Effect (Homo sapiens) [%] | Percent Effect [7] [%] | Percent Effect [8] [%] | Percent Effect [9] [%] |
| --- | --- | --- | --- | --- | --- | --- | --- | --- | --- | --- | --- |
| CC(NC(=O)Nc1cc(F)ccc1N1CCCCC1)c1nncn1C (stereo not drawn) | -4.95 | 5.41 | -5.33 | -3.53 | -3.49 | 2.81 | -3.78 | 1.69 | 1.48 | 1.24 | -2.66 |
| CSC(C)C(=O)N1CCCN(Cc2cscn2)CC1 (stereo not drawn) | -3.08 | 18.4 | 1.3 | -6.37 | -1.13 | -3.45 | 15.9 | 9.75 | 4.41 | 9.76 | -13.2 |
| CCn1cnnc1CNC(=O)NC(C)c1cccs1 (stereo not drawn) | -1.87 | 23.4 | -0.473 | 11.3 | 1.5 | -5.69 | 3.38 | 10.1 | 4.85 | 21.9 | -8.5 |
| Cn1cnc2c(N3CCCC3)nc(C3CCNCC3)cc21 | -0.224 | 13.3 | -2.65 | 0.534 | 0.965 | -48.6 | 9.23 | 1.97 | 3.12 | 20 | -8.26 |
| Cc1cc(C[C@@H]2COC[C@H]2NCc2ccccc2C(F)(F)F)on1 | -5.6 | 4.05 | -0.353 | 6.23 | 1.58 | 0.232 | 14 | 5.54 | 3.23 | 11.7 | -18.2 |
| CN(CCCc1cnn(C)c1)C(=O)C1COc2ccccc2C1 (stereo not drawn) | 0.742 | 8.22 | 1.84 | -1.88 | -1.37 | 2.27 | 20.6 | 9.33 | 2.15 | 17.5 | -14.2 |
| Cc1ccc(NC(=O)N2CCN(Cc3noc(C4CC4)n3)CC2)cc1 | -10.7 | -1.27 | 5.38 | -5.9 | -3.38 | -4.09 | 10.1 | 10.8 | -1.04 | -5.06 | -24.6 |
| COc1cccc(CNCc2c(C(C)C)nn(C)c2N(C)C)c1OC | 2 | 10.5 | -0.641 | -1.37 | -7.33 | 2.68 | 16.2 | 8.82 | 3.43 | 7.32 | -8.1 |
| Cc1ccc(C(=O)CCC(=O)N2CCC(c3nncn3C)CC2)cc1 | -8.28 | 15.6 | -6.09 | 19.9 | 5.24 | 1.78 | 11.3 | 9.84 | 5.83 | 24.4 | -1.85 |
| c1ncc(Nc2nccc(C3CCCCN3CC3CCCCC3)n2)cn1 (stereo not drawn) | -4.71 | 13.3 | 10.8 | -4.81 | -0.591 | 3.5 | 10.5 | 21.9 | 2.13 | 11.5 | -6.48 |
| CC1CCc2nc(O)c(C(=O)NCCN(C)C)cc2C1 (stereo not drawn) | -6.34 | 4 | -0.0231 | 6.09 | 1.38 | -6.51 | 14.8 | -2.83 | 1.06 | 2.56 | -5.39 |
| CCc1c(C)nc2n(c1=O)CC(C(=O)Nc1nc3c(s1)CCCC3)CS2 (stereo not drawn) | -2.52 | 13 | 6.33 | 7.47 | 2.86 | -4.52 | 7.66 | 18.6 | 6.35 | 14.1 | -8.32 |
| O=C(c1cc(F)ccc1F)C1CCN(C(=O)c2ccccn2)CC1 | -3.32 | 13 | 3.21 | -2.77 | 1.27 | 3.58 | 17.1 | 21.7 | 7.62 | 23.5 | -13.2 |
| COC(C(=O)N1CCN(c2cccc(Cl)c2)C(=O)C1)c1ccccc1 (stereo not drawn) | -1.02 | 0 | 0.72 | 1 | -2.7 | 3.33 | 14.7 | 0.627 | 3.7 | 9.76 | -4.32 |
| COCC1CCCN(C(=O)c2cc(Cn3ccc4ccccc43)[nH]n2)C1 (stereo not drawn) | -5.5 | -7.79 | 0.36 | 11.2 | 8.75 | -81.4 | -0.666 | -41.3 | 14 | 18.5 | 127 |
| Cn1ccnc1CNC1CCCN(Cc2noc(C3CC3)n2)C1 (stereo not drawn) | -1.62 | 0 | -11.6 | 4.95 | 2.9 | 3.81 | 13.8 | 1.96 | 10.1 | 17.1 | -3.57 |
| CC(=O)N1CCC[C@H]1C(=O)NCCOc1cccc(Cl)c1 | -0.692 | 7.79 | -8.32 | -3.36 | 4.31 | 4.98 | 13.7 | 12.4 | 6.8 | 24.4 | -9.94 |
| CS(=O)(=O)c1ccc(OCCNCc2ccc(F)cc2F)cc1 | -5.74 | 8.22 | 1.54 | 2.33 | 4.37 | -7.19 | 9.85 | 6.01 | 8.33 | 13.6 | -1.49 |
